This is a sample that favours compounds with a hit; in the whole collection about 0.85% have one here.
Six1-Eya2 inh: inhibitors of human Six1/Eya2 interaction; Q15475+O00167; AlphaScreen GST-Six1/His-Eya2 binding, biochemical; active compounds read low; activity change, % (no concentration beside the values); 360,000 tested, 0.56% active; AID 651725; note: % is set by controls: 0 for no effect and ±100 for the full control effect
Target sequence (O00167 whole entry, looked up): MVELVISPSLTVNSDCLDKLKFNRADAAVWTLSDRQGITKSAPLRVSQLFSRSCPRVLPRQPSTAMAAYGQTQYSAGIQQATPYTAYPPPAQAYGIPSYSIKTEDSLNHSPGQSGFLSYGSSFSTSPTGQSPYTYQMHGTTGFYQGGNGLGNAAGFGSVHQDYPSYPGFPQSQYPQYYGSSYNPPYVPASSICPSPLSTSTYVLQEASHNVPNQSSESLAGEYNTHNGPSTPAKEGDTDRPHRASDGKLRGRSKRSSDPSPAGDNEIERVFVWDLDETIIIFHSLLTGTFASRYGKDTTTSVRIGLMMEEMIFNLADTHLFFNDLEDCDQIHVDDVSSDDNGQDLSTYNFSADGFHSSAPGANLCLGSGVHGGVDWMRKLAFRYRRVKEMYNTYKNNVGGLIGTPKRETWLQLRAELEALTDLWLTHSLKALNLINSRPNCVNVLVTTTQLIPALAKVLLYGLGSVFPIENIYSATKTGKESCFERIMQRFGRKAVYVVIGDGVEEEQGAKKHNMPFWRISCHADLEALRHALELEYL
Target sequence (Q15475 whole entry, looked up): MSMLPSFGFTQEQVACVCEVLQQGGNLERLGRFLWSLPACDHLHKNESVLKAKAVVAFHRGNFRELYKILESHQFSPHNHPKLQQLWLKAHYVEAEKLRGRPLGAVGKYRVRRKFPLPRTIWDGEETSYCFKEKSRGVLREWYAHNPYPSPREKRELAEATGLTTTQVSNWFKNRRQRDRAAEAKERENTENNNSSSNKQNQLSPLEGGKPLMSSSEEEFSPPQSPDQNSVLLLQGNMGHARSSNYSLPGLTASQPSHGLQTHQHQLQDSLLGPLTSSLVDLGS
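AlphaScreen with GST-Six1 and His-Eya2 (5X mix: 250 nM and 500 nM), glutathione donor and nickel acceptor beads; buffer 50 mM Tris pH 8.0, 300 mM NaCl, 1 mM TCEP; 1 h at 37 C in the dark.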
S-ASM inh: human S-ASM enzyme inhibition; P17405; placental ASM, HMU-PC fluorogenic substrate, 60 min; Potency, µM (doses to about 57.5 µM), for inactives: top-dose activity change, negative = inhibition, most hits filed as inhibitors; 340,000 tested, 0.006% active; active = well fitted inhibition curve with a large enough effect; inconclusive = small, poorly fitted or top-dose-only effect; inactive = no such curve, though single readings can be large or run the other way; note: potency is the fitted concentration of half-maximal effect
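Human placenta-derived ASM preincubated with compound 10 min at room temperature, then reacted with 9 uM (final) fluorogenic HMU-PC substrate for 60 min at 37 C. Stop solution raises pH to 10; fluorescence read at Ex 386/Em 447 nm.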
BCR signal inh: blocks chronic active B-cell receptor signaling; ABC-DLBCL IkBa-CBG/CBR reporter, luminescence ratio, 4 h; Potency, µM (titrated, usually from 46.1 µM), for inactives: at the top dose activity change, negative = inhibition, usual class: inhibitors; 340,000 tested, 0.05% active; AID 493014; active = well fitted inhibition curve with a large enough effect in the signal ratio, with a control signal flat, not every such curve was filed as active; inconclusive = small, poorly fitted or top-dose-only effect, or effect the other way, or a change in a side signal; the % refers to the signal ratio;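 note: potency is the fitted concentration of half-maximal effect; plate controls were basal doxycycline-induced cells for no effect and cells given 10 µM MG132 for full effect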
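Concentration-response series (up to 46 uM) were applied to TMD8 dual-reporter cells for 4 h at 37C with doxycycline. Green/red ratio, after filter-overlap correction, defined %Activity; red signal alone was normalised to basal cells and zero luminescence.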
CtBP-E1A blk: CtBP/E1A binding inhibition | AlphaScreen GST-E1A/His-CtBP binding, 1536-well; active compounds read low | AID 651724 | 340,000 tested, 0.49% active | activity change, % (test concentration not listed); note: % is set by controls: 0 for no effect and ±100 for the full control effect
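Protein mix (5X: 125 nM each GST-E1A, His-CtBP) was incubated with pinned compound 2 h at 37 deg C in dark, in 50 mM Tris pH 8.0 buffer with 300 mM NaCl. Glutathione donor and nickel acceptor beads followed; AlphaScreen signal read after 1 h.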
TSHR antagonist: blocks TSH signaling through the human TSH receptor. P16473. TSHR-expressing cells, TSH-stimulated cAMP HTRF, 2 h; active compounds read low. activity change, negative = inhibition, % at 11.5 µM. 330,000 tested, 0.2% active. AID 504810;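 active = activity change below a set negative limit, meaning inhibition stronger than a set level, cut at about -70% in these data; inconclusive = activity change between two set negative limits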; note: % is set by controls: 0 for no effect and ±100 for the full control effect
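Antagonism was scored as loss of TSH-driven cAMP in TSHR cells, stimulated with 4nM TSH (EC80) for 2 hours at 37 deg C and detected by homogeneous HTRF competition immunoassay.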
An asterisk follows results filed as active; [ ] = another dose, or the depositor's remark. Cut-off read from the data, not from the text of the source, unless noted: active = activity change below about -65%; inconclusive = mostly about -30% to -63%; inactive = weaker than that.

Results for O=C(NC1CCCCC1)c1ccc2c(c1)N(Cc1ccccc1Cl)C(=O)c1ccccc1S2 ?
BCR signal inh: -8.1%

Results for COc1cc([N+](=O)[O-])cc(/C=N/NC(=O)Cn2cncn2)c1O ?
Six1-Eya2 inh: -90.4*; S-ASM inh: 1.0%; BCR signal inh: inconclusive; TSHR antagonist: 12.4

Results for CS(=O)(=O)c1ccc(N2CCN(c3ccccn3)CC2)c([N+](=O)[O-])c1 ?
Six1-Eya2 inh: -12.2; S-ASM inh: -6.9%; BCR signal inh: -0.3%; CtBP-E1A blk: -16.7; TSHR antagonist: -114.3*

How did COc1ccc(NC(=O)C2CC(=O)OC23CCCCC3)cc1 (stereo not drawn) do in these assays?
Six1-Eya2 inh: -4.4; S-ASM inh: 3.2%; BCR signal inh: -13.6%; CtBP-E1A blk: 4.3; TSHR antagonist: 4.9

Results for COc1cc(OC)nc(NC(=O)NS(=O)(=O)c2ccccc2Cl)n1 ?
Six1-Eya2 inh: -1.5; S-ASM inh: 2.7%; BCR signal inh: 0.0%; CtBP-E1A blk: -1.0; TSHR antagonist: -6.1

What do the screens show for `COc1ccc(OC)c(C2=Nn3c(nnc3-c3ccco3)SC2)c1`?
Six1-Eya2 inh: inconclusive; S-ASM inh: -13.4%; BCR signal inh: inconclusive; CtBP-E1A blk: inconclusive; TSHR antagonist: 10.1

What do the screens show for `CCOc1ccc(NC(=O)CSc2nc3ccsc3c(=O)n2CCC(C)C)cc1`?
BCR signal inh: -0.9%

How did Cc1sc2nc3ccc(NCc4ccco4)nn3c(=O)c2c1C do in these assays?
Six1-Eya2 inh: -66.0*; S-ASM inh: 450.6%; BCR signal inh: 6.5%; CtBP-E1A blk: inconclusive; TSHR antagonist: -10.2

Results for N#C/C(=C\c1cccc(NC(=O)c2ccccc2Cl)c1)C(=O)NCCc1ccccc1 ?
Six1-Eya2 inh: 1.3; S-ASM inh: -7.0%; BCR signal inh: 20.6µM*; CtBP-E1A blk: -1.8; TSHR antagonist: 4.0

What do the screens show for `N/C(Cc1ccc([N+](=O)[O-])cc1)=N\OC(=O)Cc1ccc(Cl)cc1`?
Six1-Eya2 inh: 2.1; S-ASM inh: -1.9%; BCR signal inh: 20.2%; CtBP-E1A blk: -12.7; TSHR antagonist: -77.3*

How did COc1ccc(OC)c2c1C(=O)c1ccccc1C2=O do in these assays?
Six1-Eya2 inh: inconclusive; S-ASM inh: -9.1%; BCR signal inh: -5.5%; CtBP-E1A blk: inconclusive; TSHR antagonist: -0.5

How did CCCn1ccc2c(OCC(=O)Nc3ccc(OC)c(OC)c3)cccc2c1=O do in these assays?
BCR signal inh: 8.8%

How did CCOC(=O)c1[nH]c2cc(OC)c(OC)cc2c1NC(=O)C(C)N1CCN(Cc2ccccc2)CC1 (stereo not drawn) do in these assays?
Six1-Eya2 inh: inconclusive; S-ASM inh: 1.8%; BCR signal inh: inconclusive; CtBP-E1A blk: -65.4*; TSHR antagonist: -5.1

What do the screens show for `Oc1c(C(c2ccccc2F)N2CCN(c3ccccc3F)CC2)sc2nc(-c3ccco3)nn12` (stereo not drawn)?
BCR signal inh: 8.7%

Results for O=C(NN1C(=O)/C(=C/C=C/c2ccco2)SC1=S)c1ccccc1O ?
Six1-Eya2 inh: -72.3*; S-ASM inh: inconclusive; BCR signal inh: 16.1%; CtBP-E1A blk: inconclusive; TSHR antagonist: -11.6

What do the screens show for `COc1cccc(CNC(=O)CSc2ccc(-c3ccccn3)nn2)c1`?
Six1-Eya2 inh: -65.2*; S-ASM inh: 2.0%; BCR signal inh: 3.3%; CtBP-E1A blk: -74.2*; TSHR antagonist: -0.9

What do the screens show for `O=[N+]([O-])c1cnc(Sc2ccncn2)c([N+](=O)[O-])c1`?
Six1-Eya2 inh: inconclusive; CtBP-E1A blk: 2.1

Results for CCC(=O)NC1=C(Cl)C(=O)C(NC(=O)CC)=C(Cl)C1=O ?
Six1-Eya2 inh: -24.1; S-ASM inh: 1.0%; BCR signal inh: inconclusive; TSHR antagonist: -85.9*

What do the screens show for `Cc1ccc2c(c1)c1ccc3c(c1n2C)C(=O)C=CC3=O`?
Six1-Eya2 inh: inconclusive; S-ASM inh: -11.9%; BCR signal inh: 2.4%; CtBP-E1A blk: inconclusive; TSHR antagonist: -16.9

How did CCc1ccccc1NC(=O)CSc1nc2n[nH]c(C)c2c(=N)n1-c1ccc(OC)cc1 do in these assays?
Six1-Eya2 inh: -74.2*; S-ASM inh: -10.4%; BCR signal inh: 1.7%; CtBP-E1A blk: -65.2*; TSHR antagonist: -9.5

What do the screens show for `CN(C)c1ccc(C=c2c3cc(O)ccc3n3c2cc(-c2ccccc2)[n+]3C)cc1`?
Six1-Eya2 inh: -73.8*; S-ASM inh: inconclusive; CtBP-E1A blk: 11.7

What do the screens show for `COc1ccc(-c2nn3c(-c4ccccn4)nnc3s2)cc1OC`?
Six1-Eya2 inh: -80.6*; S-ASM inh: 0.5%; BCR signal inh: -15.9%; CtBP-E1A blk: -89.5*; TSHR antagonist: -2.0

How did CC(=O)Nc1nonc1NC(C)=O do in these assays?
Six1-Eya2 inh: 3.0; S-ASM inh: 7.8%; BCR signal inh: -1.0%; CtBP-E1A blk: 2.7; TSHR antagonist: -2.3

Results for CC(=O)c1cccc(NC(=O)CCCSc2ccccc2)c1 ?
Six1-Eya2 inh: -9.0; S-ASM inh: -1.8%; BCR signal inh: inconclusive; CtBP-E1A blk: -6.2; TSHR antagonist: -81.4*

How did Cc1ccc(Nc2ccc(N3CCN(C(=O)c4cccc([N+](=O)[O-])c4)CC3)nn2)cc1 do in these assays?
BCR signal inh: 9.4%

How did N#CC1=C(N)N2C(=C(C#N)C1c1cccc(Br)c1)Nc1ccccc12 (stereo not drawn) do in these assays?
Six1-Eya2 inh: 6.5; S-ASM inh: 104.6%; BCR signal inh: inconclusive; CtBP-E1A blk: 4.2; TSHR antagonist: -0.3

How did COC(=O)Cc1cc(=O)[nH]c(Nc2nc3ccccc3o2)n1 do in these assays?
Six1-Eya2 inh: inconclusive; S-ASM inh: -5.3%; BCR signal inh: inconclusive; CtBP-E1A blk: -16.7; TSHR antagonist: -13.3

What do the screens show for `Cc1ccc(-c2nc3sc(CCNC(=O)c4ccc(F)c(F)c4)c(C)n3n2)cc1`?
BCR signal inh: -19.7%

Results for O=C(COc1ccc(Cl)cc1)NCC(c1ccco1)S(=O)(=O)c1ccc(Cl)cc1 (stereo not drawn) ?
BCR signal inh: -0.1%

How did O=C(c1ccc([N+](=O)[O-])cc1)N1CCOCC1 do in these assays?
Six1-Eya2 inh: 1.6; S-ASM inh: 2.1%; CtBP-E1A blk: 1.6

How did CNc1ncnc2ccc(-c3c(C)noc3C)cc12 do in these assays?
BCR signal inh: inconclusive; TSHR antagonist: 15.1

How did O=C1c2cccc3cccc(c23)C(=O)N1OS(=O)(=O)c1ccccc1 do in these assays?
Six1-Eya2 inh: -70.9*; S-ASM inh: 3.0%; BCR signal inh: inconclusive; CtBP-E1A blk: -13.5; TSHR antagonist: -6.3

Results for COc1cccc(C(=O)Nc2c3c(nn2-c2ccc(C)cc2C)CS(=O)(=O)C3)c1OC ?
BCR signal inh: -4.0%

What do the screens show for `CCCC[C@]12Cc3cc(OC)c(OC)cc3C(O1)C1=C(O2)C(=O)c2ccccc2C1=O`?
BCR signal inh: 17.9%[9.22 µM]
